{
  "source": "PubChem BioAssay AID1053127",
  "about": "(Broad Institute, 2014)",
  "note": "Measured potencies and affinities stand elsewhere. Unmarked numbers belong to inactive results.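 How the source made its calls: active means compounds whose fitted curve of lowered CTGF expression reaches half effect within a set concentration limit; inconclusive means flat moderate drop in CTGF, or unreliable curve fit; inactive means the rest.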",
  "data": [
    {"assay": "YAP1 overexpression rescue of CTGF inhibition – DLD1 cells, RT-qPCR, cherry-pick, mechanism study for YAP1 pathway inhibitor project, dose response (AID 1053127)", "conditions": "DLD1 YAP1-overexpressing, CTGF mRNA qPCR, 24 h; series mostly up to 26 µM; CTGF fold change (delta-delta-Ct), lower = inhibition: at the top concentration", "values": [
      {"smiles": "CCCC#Cc1ccc([C@@H]2[C@@H](C#N)N(C(=O)CN3CCOCC3)[C@H]2CO)cc1", "CTGF fold change (delta-delta-Ct), lower = inhibition": "1.04 unspecified [at 23.5 µM]"},
      {"smiles": "COc1ccc2c3c([nH]c2c1)[C@H](CO)NCC31CCN(C(=O)Cc2cccnc2)CC1", "CTGF fold change (delta-delta-Ct), lower = inhibition": "1.14 unspecified"},
      {"smiles": "C[C@H](CO)N1C[C@H](C)[C@H](CN(C)Cc2ccc(Oc3ccccc3)cc2)OCc2ccccc2-c2ccccc2C1=O", "CTGF fold change (delta-delta-Ct), lower = inhibition": "1.45 unspecified [at 23.5 µM]"},
      {"smiles": "CCC(=O)N1Cc2cc(C(=O)NCc3cccc(F)c3)nc(-c3cccc(C4=CCCC4)c3)c2[C@H]1CCO", "CTGF fold change (delta-delta-Ct), lower = inhibition": "1 unspecified"},
      {"smiles": "CO[C@H]1CN(C)C(=O)c2cc(NC(=O)Nc3ccccc3F)ccc2OC[C@H](C)N(CCC(F)(F)F)C[C@@H]1C", "CTGF fold change (delta-delta-Ct), lower = inhibition": "1.03 unspecified"},
      {"smiles": "C[C@@H]1CN([C@@H](C)CO)C(=O)c2ccccc2-c2ccccc2CO[C@H]1CN(C)C(=O)Nc1ccc(-c2ccccc2)cc1", "CTGF fold change (delta-delta-Ct), lower = inhibition": "0.561 unspecified"},
      {"smiles": "COc1cccc(-c2ccc([C@@H]3[C@@H](C#N)N(C(=O)Cc4ccncc4)[C@@H]3CO)cc2)c1", "CTGF fold change (delta-delta-Ct), lower = inhibition": "1.08 unspecified"},
      {"smiles": "C[C@@H]1CN([C@H](C)CO)C(=O)c2ccccc2-c2ccccc2CO[C@@H]1CN(C)Cc1ccc2c(c1)OCCN2C", "CTGF fold change (delta-delta-Ct), lower = inhibition": "0.735 unspecified"},
      {"smiles": "N#C[C@@H]1[C@H](c2ccc(-c3cccc(F)c3)cc2)[C@H](CO)N1C(=O)NC1CCCC1", "CTGF fold change (delta-delta-Ct), lower = inhibition": "1.04 unspecified"},
      {"smiles": "O=C(c1cccc(F)c1)N1CCCCN2[C@@H](CO)[C@H](c3ccc(C#CC4(O)CCCC4)cc3)[C@@H]2C1", "CTGF fold change (delta-delta-Ct), lower = inhibition": "0.713 unspecified"},
      {"smiles": "COCC(=O)N1CC[C@@H]2[C@H](CO)Nc3ccc(C#Cc4ccc(F)cc4)cc3[C@@H]21", "CTGF fold change (delta-delta-Ct), lower = inhibition": "0.882 unspecified"},
      {"smiles": "CNC[C@H]1Oc2c(NC(=O)Nc3cccc4ccccc34)cccc2C(=O)N([C@H](C)CO)C[C@@H]1C", "CTGF fold change (delta-delta-Ct), lower = inhibition": "0.844 unspecified"},
      {"smiles": "C[C@@H]1CN([C@H](C)CO)S(=O)(=O)c2ccc(C#Cc3cccc(F)c3)cc2O[C@@H]1CN(C)S(=O)(=O)c1cn(C)cn1", "CTGF fold change (delta-delta-Ct), lower = inhibition": "0.498 unspecified"},
      {"smiles": "C[C@@H]1CN([C@H](C)CO)C(=O)c2ccccc2-c2ccccc2CO[C@@H]1CN(C)Cc1ccccc1C(F)(F)F", "CTGF fold change (delta-delta-Ct), lower = inhibition": "0.88 unspecified"},
      {"smiles": "CCc1nc(N2[C@H](CO)[C@@H](c3ccccc3-c3ccc(F)cc3)[C@@H]2C#N)sc1C", "CTGF fold change (delta-delta-Ct), lower = inhibition": "0.697 unspecified"},
      {"smiles": "C[C@H]1CC=CC[C@@H](c2ccc(F)cc2)NC(=O)[C@H](Cc2ccccc2)N(C)C(=O)c2ccccc2O1", "note": "(mixture of isomers)", "CTGF fold change (delta-delta-Ct), lower = inhibition": "0.62 unspecified"},
      {"smiles": "C[C@@H]1CN([C@H](C)CO)S(=O)(=O)c2ccc(C#Cc3ccccc3F)cc2O[C@@H]1CN(C)C(=O)Cc1cccnc1", "CTGF fold change (delta-delta-Ct), lower = inhibition": "0.807 unspecified"},
      {"smiles": "CN(C)C(=O)c1ccc(-c2cccc(-c3nc(C(=O)NCc4ccccc4)cc4c3[C@@H](CCO)N([S@](=O)C(C)(C)C)C4)c2)cc1", "CTGF fold change (delta-delta-Ct), lower = inhibition": "1.52 unspecified"},
      {"smiles": "NCC[C@H]1CC[C@@H](NC(=O)NC2CCCCC2)[C@H](CO)O1", "CTGF fold change (delta-delta-Ct), lower = inhibition": "1.29 unspecified"},
      {"smiles": "O=C([C@H]1[C@H](CO)[C@H]2Cn3c(ccc(-c4ccc(F)cc4)c3=O)[C@H]2N1Cc1cocn1)N1CCCCC1", "CTGF fold change (delta-delta-Ct), lower = inhibition": "0.918 unspecified"},
      {"smiles": "COc1ccccc1S(=O)(=O)N1CC[C@@H]2[C@H]1c1cc(-c3cccc(C#N)c3)ccc1N(C)[C@H]2CO", "CTGF fold change (delta-delta-Ct), lower = inhibition": "0.771 unspecified [at 23.5 µM]"},
      {"smiles": "COc1ccc([C@H]2C/C=C\\C[C@@H](c3ccc4c(c3)OCO4)NC(=O)[C@@H](c3ccccc3)CC(=O)N2)c(OC)c1", "CTGF fold change (delta-delta-Ct), lower = inhibition": "2.27 unspecified"},
      {"smiles": "C[C@@H]1CN([C@@H](C)CO)C(=O)c2ccccc2-c2ccccc2CO[C@@H]1CN(C)S(=O)(=O)c1cn(C)cn1", "CTGF fold change (delta-delta-Ct), lower = inhibition": "1.32 unspecified"},
      {"smiles": "CO[C@@H](CN(C)S(=O)(=O)c1ccc(C)cc1)[C@@H](C)CN([C@H](C)CO)S(=O)(=O)c1cccc(Cl)c1", "CTGF fold change (delta-delta-Ct), lower = inhibition": "0.886 unspecified"},
      {"smiles": "CCS(=O)(=O)Nc1ccc2c(c1)C(=O)N(C)[C@H]1CC[C@H](CC(=O)N3CCN(C)CC3)O[C@H]1CO2", "CTGF fold change (delta-delta-Ct), lower = inhibition": "1.29 unspecified"},
      {"smiles": "C[C@H]1CN([C@@H](C)CO)S(=O)(=O)c2ccc(-c3cncnc3)cc2O[C@@H]1CN(C)C(=O)NC1CCCC1", "CTGF fold change (delta-delta-Ct), lower = inhibition": "0.826 unspecified"},
      {"smiles": "O=S(=O)(c1ccccc1)N1CCCCN2[C@H](C1)[C@@H](c1ccc(C#CC3CCCC3)cc1)[C@@H]2CO", "CTGF fold change (delta-delta-Ct), lower = inhibition": "0.946 unspecified"},
      {"smiles": "C[C@@H]1CN([C@H](C)CO)C(=O)c2ccccc2-c2ccccc2CO[C@@H]1CN(C)Cc1cccc2c1OCCCO2", "CTGF fold change (delta-delta-Ct), lower = inhibition": "0.917 unspecified"},
      {"smiles": "O=C(Nc1cccc(F)c1)N1CCCCN2[C@H](C1)[C@H](c1ccc(C#Cc3cccnc3)cc1)[C@@H]2CO", "CTGF fold change (delta-delta-Ct), lower = inhibition": "0.942 unspecified"},
      {"smiles": "Cc1ccc(S(=O)(=O)N[C@H]2C=C[C@H](CC(=O)NCc3ccc(Cl)c(Cl)c3)O[C@H]2CO)cc1", "CTGF fold change (delta-delta-Ct), lower = inhibition": "0.997 unspecified"},
      {"smiles": "C[C@H]1CN([C@@H](C)CO)C(=O)c2cccc(NC(=O)c3nc4ccccc4s3)c2O[C@@H]1CN(C)C(=O)Nc1ccc2c(c1)OCO2", "CTGF fold change (delta-delta-Ct), lower = inhibition": "0.677 unspecified"}
    ]}
  ]
}
